Results on 40 compounds are retold here after PubChem BioAssay (EPA / NIEHS).

One may read the AC50 as the midpoint of the concentration-response curve, whichever way the signal moves.

Activity calls are given as the source filed them. Rule for the calls: active = hit-call score of the fitted dose curve at least 0.9, where 1 is the maximum; inactive = score below 0.9.

This assay is described as follows: ATG_TGFb_CIS: Attagene CIS-FACTORIAL HepG2 Assay for human Transforming Growth Factor (TGF) (AID 2282967). Particulars: HepG2 Attagene CIS TGFb reporter, mRNA transcription; actives raise or lower the signal. On the procedure: ATG_CIS is a cell-based, multiplexed-readout assay that uses HepG2, a human liver cell line, with measurements taken at 24 hours after chemical dosing in a 24-well plate.ATG_TGFb_CIS is one of 52 assay component(s) measured or calculated from the ATG_CIS assay. It is designed to make measurements of mRNA induction, a form of inducible reporter, as detected with fluorescence intensity signals by Reverse transcription polymerase chain reaction (RT-PCR) and Capillary electrophoresis technology.Data from the assay component ATG_TGFb_CIS was analyzed into 1 assay endpoint. This assay endpoint, ATG_TGFb_CIS, was analyzed with bidirectional fitting relative to DMSO as the negative control and baseline of activity. Using a type of inducible reporter, measures of mRNA for gain or loss-of-signal activity can be used to understand the reporter gene at the transcription factor-level as they relate to the gene TGFB1. Furthermore, this assay endpoint can be referred to as a primary readout, because this assay has produced multiple assay endpoints where this one serves a reporter gene function. To generalize the intended target to other relatable targets, this assay endpoint is annotated to the growth factor intended target family, where the subfamily is transforming growth factor beta.
Human liver HepG2 cells are transiently transfected with multiple reporter transcription units (MRTUs) in 6-well plates using FuGene 6 reagent (Roche; 3 ml FuGene/1 mg DNA). The MRTU constructs are regulated by a cis-regulating element (promoter). […] A major difference between the CIS and TRANS system is that in CIS activities of endogenous TFs are measured, whereas the TRANS assay evaluates changes in activities of exogenous, chimeric NR-Gal4 proteins. […] At the end of 24 hour incubation, total RNA was isolated using TriZol reagent (Invitrogen). The isolated RNA is then reverse-transcribed using oligo(dT) primer and Mo-MLV reverse transcriptase (Invitrogen) with DNAse I (Ambion) treatment for 30 min. The one-tenth of the produced cDNA was amplified by PCR using Taq DNA polymerase (Invitrogen) and two reporter sequence-specific primers. The PCR products were fluorescently labeled by primer extension with 6-arboxyfluorescein (6-FAM) 5'-labeled reporter sequence-specific primer (2 min at 95 C, 20 s at 68 C and 10 min at 72 C) and these products were digested with 5U of HpaI (New England Biolabs) for 2h at 37 C. The fragments were purified using Qiaquick PCR columns (Qiagen), analyzed on an ABI 3130xL genetic analyzer (Applied Biosystems) with peak positions identified by using a set of X-rhodamine (ROX)-labeled MapMarker1000 molecular weight standards (BioVentures). The raw capillary electrophoresis data was processed using Attagraph software (Attagene).
As for `OCCCC(F)(F)C(F)(F)C(F)(F)C(F)(F)C(F)(F)C(F)(F)C(F)(F)F`, the compound was classed as inactive.

Regarding `O=C(OCCOCCOCCOC(=O)c1ccccc1)c1ccccc1`, the compound was called inactive.

On to `O=C(CC(=O)C(F)(F)C(F)(F)F)C(F)(F)F`, for which the compound was classed as inactive.

Regarding `C=C(C)C(=O)OCC(F)(F)C(F)(F)C(F)(F)C(F)(F)C(F)(F)C(F)(F)C(F)(F)F`, the call was inactive.

In the case of `C=CC/C=C/C/C=C/C/C=C/C`, the call was inactive.

`CNC(=S)NC`: the outcome was inactive.

In the case of `OCC(F)(F)C(F)(F)C(F)(F)C(F)(F)C(F)(F)C(F)F`, the result was inactive.

For `CCCCOc1ccc(N)cc1`, the result was inactive.

With `C=C(C)C(=O)OCC(F)(F)C(F)(F)C(F)(F)F`, the outcome was inactive.

For the compound `Cc1cc(C)cc(O)c1`, the outcome was inactive.

In the case of `Oc1ccc(Nc2ccccc2)cc1`, the outcome was inactive.

As to `C=CC(=O)OCC(F)(F)C(F)(F)C(F)(F)C(F)(F)COC(=O)C=C`, the result was inactive.

On to `C=CC(=O)OCC(F)(F)C(F)(F)C(F)(F)C(F)(F)C(F)(F)C(F)(F)C(F)(F)F`, for which the call was inactive.

Turning to `Cc1ccc(S(=O)(=O)NCl)cc1`, the result was inactive.

Consider `FC(F)(F)C(F)(F)C(F)(F)C(F)(F)CCI`, for which the result was inactive.

Turning to `O=C(Cl)C(F)(F)C(F)(F)C(F)(F)C(F)(F)C(F)(F)C(F)(F)C(F)(F)C(F)(F)F`, the compound was classed as inactive.

On to `O=S(=O)(O)c1ccc2ccccc2c1`, for which the result was inactive.

As for `CN(C)Cc1ccccc1O`, the compound was called inactive.

Take `CC(C)OC(=O)c1ccccc1C(=O)OC(C)C`: the outcome was inactive.

As to `O=S(=O)(OCCOC(F)(F)F)C(F)(F)F`, the result was inactive.

As for `O=C(O)C(F)(F)C(F)(F)F`, the call was inactive.

`FC(F)(F)C(F)(F)C(F)(F)C(F)(F)C(F)(F)C(F)(F)C(F)(F)I`: the outcome was inactive.

In the case of `C=CC(F)(F)C(F)(F)C(F)(F)C(F)(F)C(F)(F)C(F)(F)C(F)(F)C(F)(F)F`, the outcome was inactive.

As to `FC(F)(F)C(F)(F)C(F)(F)C(F)(F)C(F)(F)C(F)(F)C(F)(F)C(F)(F)F`, the result was inactive.

Take `FC(F)(Br)C(F)(F)C(F)(F)C(F)(F)C(F)(F)C(F)(F)Br`: the call was inactive.

As to `CC/C=C\CCOC(=O)c1ccccc1`, the outcome was inactive.

As to `CCCCNc1ccccc1`, the outcome was inactive.

In the case of `C=CC(F)(F)C(F)(F)C(F)(F)C(F)(F)C(F)(F)C(F)(F)C(F)(F)C(F)(F)C=C`, the compound was classed as inactive.

As to `FC(F)(F)C(F)(F)C(F)(F)CI`, the compound was called inactive.

In the case of `CCCCCCCCC(F)(F)C(F)(F)C(F)(F)C(F)(F)C(F)(F)C(F)(F)F`, the compound was called inactive.

`CCCCCCCCCCCCCCCC[N+](C)(C)Cc1ccccc1`: the call was inactive.

As for `N=C(N)C(F)(F)C(F)(F)C(F)(F)C(F)(F)C(F)(F)C(F)(F)C(F)(F)F`, the call was inactive.

For `FC(F)(F)C(F)(F)C(F)(F)C(F)(F)C(F)(F)C(F)(F)CC1CO1` (stereo not given), the call was inactive.

`OCC(F)(F)C(F)(F)C(F)(F)C(F)F`: the result was inactive.

As to `O=C(O)C=C(C(F)(F)F)C(F)(F)F`, the outcome was inactive.

As to `CCc1ccc(C(c2ccc(CC)cc2)C(Cl)Cl)cc1`, the result was inactive.

Consider `C#C[C@]1(O)CC[C@H]2[C@@H]3CCc4cc(OC)ccc4[C@H]3CC[C@@]21C`, for which the concentration at half-maximal activity (AC50) was 139 µM (active).

`Cc1cccc(N(C)C)c1`: the result was inactive.

As to `CCN(Cc1cccc(S(=O)(=O)O)c1)c1ccc(C(=C2C=CC(=[N+](CC)Cc3cccc(S(=O)(=O)O)c3)C=C2)c2ccc(O)cc2S(=O)(=O)[O-])cc1`, the compound was classed as inactive.

Turning to `CC(C)(C)c1ccc(OC2CCCCC2O)cc1` (stereo not given), the outcome was inactive.
